± gives the standard deviation of the averaged measurements.
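Note: TDF denotes transformed human dermal fibroblasts of mesenchymal origin.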

The subject of this assay is HCC1569. Nature of the assay: cell number relative to DMSO (% of DMSO); higher = more cells (less growth inhibition / toxicity). The following applies: concentration: 10 µM; 24 h. Summed up: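 For HCC1569 and TDF cells, compounds at 10 µM were applied for 24 h at 37 °C in triplicate in 384-well plates. Cells were fixed in 3.7% formaldehyde, stained for H1.0 and with DAPI, and imaged at ×10 over six fields per well. The endpoint, H1.0 nuclear intensity or cell number, is shown as percent of the plate control using the median of replicates. Positional effects were smoothed for HCC1569 only.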
For `O=C1NCN(c2ccccc2)C12CCN(CCCC(c1ccc(F)cc1)c1ccc(F)cc1)CC2` [Fluspirilene], the cell number was found to be 82.7 ± 16.
Turning to `Cc1[nH]c2ccccc2c1CCNC(=O)c1cccs1` [N-[2-(2-methyl-1H-indol-3-yl)ethyl]-2-thiophenecarboxamide], the cell number is 102.
On to `Cl.c1ccc2c(CC3=NCCN3)cccc2c1` [Naphazoline hydrochloride], for which the cell number worked out at 96.1.
The figure for `CC1OC(OC2C(Oc3cc(O)c4c(c3)OC(c3ccc(O)cc3)CC4=O)OC(CO)C(O)C2O)C(O)C(O)C1O` (stereo not given) [Naringin] is 103; for `O=c1[nH]c2ccccc2n1CCN1CCN(c2cccc(C(F)(F)F)c2)CC1` it is 103; for `CSc1ccc(/C=C2/C(C)=C(CC(=O)O)c3cc(F)ccc32)cc1` it is 103.
The figure for `CS(=O)(=O)O.NC(=NC(=O)c1nc(Cl)c(N)nc1N)Nc1ccccc1` [Phenamil methanesulfonate] is 103.
Regarding `CC(C(=O)O)c1ccc(CC2CCCC2=O)cc1` (stereo not given) [loxoprofen], the cell number stood at 103.
With `CSc1cccc(Nc2ncc3cc(-c4c(Cl)cccc4Cl)c(=O)n(C)c3n2)c1` the figure was 37.3; with `CCCCCCCCCCCCC(=O)O` [Tridecanoic acid], 105; with `Cn1cc[nH]c1=S` [Methimazole], 107.
The compound `COC1=C2CC(C)=c3c(C(C)=O)c(OC)c(O)c4c3c2c2c(cc(OC)c3c(OC)cc(O)c4c32)C(=O)C1=O` [Hypocrellin B] displayed a cell number of 101.
Take `Cl.Cl.Nc1nccc(-c2c(-c3ccc(F)cc3)ncn2C2CCCCC2)n1`: the cell number worked out at 80.6.
The compound `CN(C)c1ccc(O)c2c1CC1CC3C(N(C)C)C(=O)C(C(N)=O)=C(O)C3(O)C(=O)C1=C2O` (stereo not given) [Minocycline] returned a cell number of 107.
Regarding `CCCN(CCc1ccccc1)C1CCc2c(O)cccc2C1` (stereo not given) [2-(N-Phenethyl-N-propyl)amino-5-hydroxytetralin], the cell number turned out to be 105.
Compound `CCCCCCCCC=CCCCCCCCC(=O)OCC(O)COP(=O)(O)O` (stereo not given) [Lysophosphatidic acid] showed a cell number of 101.
The figure for `CCCCCCCCCCCCCCCC(=O)NCCc1ccc(O)c(O)c1` [Palmitoyl dopamine] is 92.7.
`O=C(O)C1CCCNC1C(=O)O` (mixture of isomers) returned a cell number of 108.
As to `CCCCCC(O)C=CC1C(O)CC(O)C1CC=CCCCC(=O)O` (stereo not given) [Prostaglandin F2a], the cell number was 97.3.
With `CN1CCN(C2=Nc3ccccc3Sc3ccc(Cl)cc32)CC1` [Clothiapine] the figure was 103; with `O=C(O)CP(=O)(O)O` [Phosphonoacetic acid], 101.
The figure for `Cc1cc(Nc2cc(N3CCN(C)CC3)nc(Sc3ccc(NC(=O)C4CC4)cc3)n2)n[nH]1` [Tozasertib] is 70.4; for `CCCCCC=CCC=CCC=CC=CC(O)CCCC(=O)O` (stereo not given) it is 97.
With `CCCCCC=CCC=CC=CC=CC(SCC(NC(C)=O)C(=O)O)C(O)CCCC(=O)O` (stereo not given) [N-Acetyl-leukotriene E4] the figure was 103.
On to `O=C1c2ccccc2-c2n[nH]c3cccc1c23` [JNK Inhibitor II], for which the cell number came out at 91.4.
With `CCC(C)C(=O)OC1CCC=C2C=CC(C)C(CCC3CC(O)CC(=O)O3)C21` (stereo not given) [Mevastatin] the figure was 100.8 ± 0.37; with `Cl.O=C(c1ccc(OCCN2CCCCC2)cc1)c1c(-c2ccc(O)cc2)sc2cc(O)ccc12` [Raloxifene hydrochloride], 90.1.
The figure for `O=c1c(O)c(-c2cc(O)c(O)c(O)c2)oc2cc(O)ccc12` [Robinetine] is 99.
The figure for `CCCCCCCCc1ccc(CCC(N)(CO)CO)cc1.Cl` is 13.6; for `CCCN(CCC)C(=O)C(CCC(=O)O)NC(=O)c1ccccc1` (stereo not given) [Proglumide] it is 109.
Turning to `CN1CCN(c2c(F)cc3c(=O)c(C(=O)O)cn4c3c2SCC4)CC1` [Rufloxacin], the cell number came out at 107.
Turning to `OCCn1cc(-c2cnc3nnn(Cc4ccc5ncccc5c4)c3n2)cn1`, the cell number came to 99.6.
`CCc1nn(CCCN2CCN(c3cccc(Cl)c3)CC2)c(=O)n1CCOc1ccccc1` gave a cell number of 92.2.
As to `CC1CNc2c(cccc2S(=O)(=O)NC(CCCN=C(N)N)C(=O)N2CCC(C)CC2C(=O)O)C1` (stereo not given) [Argatroban], the cell number stood at 107.
The figure for `CN(C)C(=O)COC(=O)Cc1ccc(OC(=O)c2ccc(N=C(N)N)cc2)cc1.CS(=O)(=O)O` is 99.4; for `Cc1cc2cc3c(C)cc(=O)oc3c(C)c2o1` [4,5',8-Trimethylpsoralen] it is 97.9.
The figure for `OC1C=C2CCN3Cc4cc5c(cc4C(C1O)C23)OCO5` (stereo not given) [Lycorine] is 67.4; for `CCC1(O)CC(OC2CC(N(C)C)C(OC3CC(O)C(OC4CCC(=O)C(C)O4)C(C)O3)C(C)O2)c2c(cc3c(c2O)C(=O)c2c(O)cccc2C3=O)C1C(=O)OC` (stereo not given) [Aclarubicin] it is 83.2.
Compound `O=C1CCC(N2C(=O)c3ccccc3C2=O)C(=O)N1` (racemic) returned a cell number of 103.
Regarding `OCC(CO)(CO)NCC(O)Cn1c2ccc(Cl)cc2c2cc(Cl)ccc21` (stereo not given), the cell number was 74.3.

The values above are taken from the supplement of paper PMC7156485.
